In PubChem BioAssay (Tox21) one finds Potency data, which are given here for 40 molecules.

Values joined by “and” are separate entries in the source; they are usually repeats but may differ in a detail not shown here. Equal values may be shown once. Results filed as inconclusive are left out. Where a call stands in place of a potency, no number is given. Active and inactive are the calls of the source. Calls come from the whole dose curve; as a rule, active = well fitted inhibition curve with a large enough effect in the repeat runs; inconclusive = weak or mixed curves; inactive = flat fitted curve, though single readings scatter.
Potency is the fitted concentration of half-maximal effect.

This experiment can be described thus: qHTS assay to identify small molecule HDAC inhibitors (AID 1259364). Note: nearly all actives have a fitted effect of over 45% in size. As to conditions: HCT-116 HDAC-Glo I/II luminescence, 2 h; series mostly up to 92.4 µM. From the text:
U.S. Tox21 Program National Center for Advancing Translational Sciences [NCATS] NIH Chemical Genomics Center [NCGC] U.S. Environmental Protection Agency [EPA] National Institutes of Environmental Health Sciences [NIEHS] National Toxicology Program [NTP] U.S. Food and Drug Administration [FDA] Tox21 Assay Overview: Histone deacetylases (HDACs) are a group of epigenetic enzymes that regulate gene expression by histone deacetylation. HDACs are capable of introducing epigenetic modifications and such aberrations contribute to the onset and progression of several human diseases, thus making HDACs a popular therapeutic target. For identifying endogenous class I/II HDAC inhibitors a homogenous, luminogenic HDAC I/II cell based assay was used to measure the relative activity of class I and II HDACs from cells. Wild type HCT-116 cells were used to screen Tox21 libraries for identifying class I/II HDAC inhibitors.
Tox21 Assay Protocol Summary: HCT-116 cells were dispensed at 1,500 per well in 5uL of culture medium into white solid bottom 1536-well plates (Greiner Bio-One, Monroe, NC) using a Multidrop Combi (Thermo Scientific, Waltham, MA) dispenser. The assay plates were incubated at 37 C and 5% CO2 for an overnight, and then 23nL of compounds dissolved in DMSO and positive control were transferred using a Pintool station (Wako, San Diego, CA). The assay plates were incubated at 37C and 5% CO2 for 2hr. After compound treatment, 4uL of HDAC-Glo reagent (Promega Corporation, Madison, WI) was added to each well of the assay plates using Flying Reagent Dispenser (FRD, Aurora Discovery, San Diego, CA) and incubated the assay plates at room temperature for 30min. The luminescence signal was quantified using a ViewLux plate reader (Perkin Elmer, Shelton, CT).
Regarding `c1cnc2c(c1)ccc1cccnc12`, the Potency was 19.5 µM (active) and 24.3 µM (active) and 27.3 µM (active).

For the molecule `Cc1nnc(NS(=O)(=O)c2ccc(N)cc2)s1`, the Potency result was “inactive”. Regarding `CCCCCNCCCCC`, the Potency entry was “inactive”. The entry for `CCCCCCC(=O)O` is “inactive”; for `OC[C@H]1O[C@@H](Oc2ccc(O)cc2)[C@H](O)[C@@H](O)[C@@H]1O` it is “inactive”; for `CC(=O)C(C)C` it is “inactive”.

`O=C(NCC1CCCCN1)c1cc(OCC(F)(F)F)ccc1OCC(F)(F)F` (stereo not given): the Potency result was “inactive”. Take `O=c1n(CCCN2CCN(c3cccc(Cl)c3)CC2)nc2ccccn12`: the Potency entry is “inactive”. As for `COc1ccccc1[N+](=O)[O-]`, the Potency entry is “inactive”. In the case of `C=C1C[C@]23C[C@@]1(O)CC[C@H]2[C@@]12C=C[C@H](O)[C@@](C)(C(=O)O1)[C@H]2[C@@H]3C(=O)O`, the Potency result is “inactive”.

`Cc1ccccc1C=O`: the Potency result is “inactive”. Then `CC(=O)OC[C@H]1O[C@@](COC(C)=O)(O[C@H]2O[C@H](COC(C)=O)[C@@H](OC(C)=O)[C@H](OC(C)=O)[C@H]2OC(C)=O)[C@@H](OC(C)=O)[C@@H]1OC(C)=O`, with “inactive”; and `Nc1cccc(N)n1`, with “inactive”. Then `O=C1C(N(CO)C(=O)NCO)N(CO)C(=O)N1CO` (stereo not given), with “inactive”; and `Clc1cccc(Cl)c1NC1=NCCN1`, with “inactive”; and `CC(C)(C)NC[C@H](O)COc1nsnc1N1CCOCC1`, with “inactive”.

As to `CCn1cc(C(=O)O)c(=O)c2cc3c(cc21)OCO3`, the Potency entry is “inactive”. Then `O=C1OC(=O)c2c(Cl)c(Cl)c(Cl)c(Cl)c21`, with “inactive”. On to `CCCCCCCCO`, for which the Potency result was “inactive”.

On to `COc1c2ccoc2cc2oc(=O)ccc12`, for which the Potency result is “inactive”.

Regarding `CC(COCC(C)OC(=O)c1ccccc1)OC(=O)c1ccccc1` (stereo not given), the Potency entry was “inactive”. Then `OC1CCCCC1`, with “inactive”.

In the case of `C=CC(C)(C)C`, the Potency result was “inactive”. The entry for `NC1CCCCC1N` (stereo not given) is “inactive”. Then `Cc1ccccc1Cl`, with “inactive”; and `CN1Cc2c(N)cccc2C(c2ccccc2)C1` (stereo not given), with “inactive”. Then `CCCOC(=O)NCCCN(C)C`, with “inactive”; and `CN=C(NC#N)NCCSCc1nc[nH]c1C`, with “inactive”. Turning to `Cc1cc(C)c(O)c(C)c1`, the Potency result was “inactive”.

Consider `C=C(CC(=O)O)C(=O)O`, for which the Potency entry is “inactive”.

On to `Cc1cc(C)cc(O)c1`, for which the Potency result was “inactive”. The entry for `CCOC(=O)c1ccc(O)cc1` is “inactive”; for `OCC(O)CS` (stereo not given) it is “inactive”; for `N#CCC(=O)O` it is “inactive”.

Regarding `COc1cc(NC(=O)CC(C)=O)c(OC)cc1Cl`, the Potency entry was “inactive”.

For the molecule `CCc1cccc(CC)c1N`, the Potency entry was “inactive”. In the case of `NCCNCCNCCN`, the Potency entry is “inactive”. `C[n+]1ccn(CCO)c1`: the Potency result is “inactive”.

As for `N[C@@H](Cc1cc(I)c(Oc2ccc(O)c(I)c2)c(I)c1)C(=O)O`, the Potency entry is “inactive”.

For the molecule `CCN(CC)CCNC(=O)c1ccc(N)cc1`, the Potency result was “inactive”.
